Measurements reported in the supplement of paper PMC9694430.

Key:
Assay in all cases: thermal shift delta Tm vs DMSO control; higher = stronger stabilization (binding)
Conditions in all cases: 12.5 µM; protein concentration 2 µM
LOC_OS04G57630-cb004 = test system: LOC_OS04G57630-cb004
Method in brief: (§1)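 The melting temperature shift given here is a triplicate mean, measured against protein that received only DMSO. Melting temperatures came from Boltzmann fits of differential scanning fluorimetry data on E. coli-expressed, purified rice kinase domain constructs. Each 19.5 μl well contained 2 μM kinase, 100 mM potassium phosphate pH 7.5, 150 mM NaCl, 10% glycerol, 5 × SYPRO Orange and compound in DMSO. Plates were scanned from 25°C to 95°C at 0.05°C/s.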

LOC_OS05G07850-cb002 = test system: LOC_OS05G07850-cb002
Method in brief: as §1

LOC_OS05G16824-cb004 = test system: LOC_OS05G16824-cb004
Method in brief: as §1

LOC_OS05G28520-cb001 = test system: LOC_OS05G28520-cb001
Method in brief: as §1

LOC_OS05G30820-cb001 = test system: LOC_OS05G30820-cb001
Method in brief: as §1

LOC_OS05G43570-cb004 = test system: LOC_OS05G43570-cb004
Method in brief: as §1

LOC_OS06G16330-cb003 = test system: LOC_OS06G16330-cb003
Method in brief: as §1

LOC_OS06G22820-cb001 = test system: T1, LOC_OS06G22820-cb001
T1 sequence (whole entry): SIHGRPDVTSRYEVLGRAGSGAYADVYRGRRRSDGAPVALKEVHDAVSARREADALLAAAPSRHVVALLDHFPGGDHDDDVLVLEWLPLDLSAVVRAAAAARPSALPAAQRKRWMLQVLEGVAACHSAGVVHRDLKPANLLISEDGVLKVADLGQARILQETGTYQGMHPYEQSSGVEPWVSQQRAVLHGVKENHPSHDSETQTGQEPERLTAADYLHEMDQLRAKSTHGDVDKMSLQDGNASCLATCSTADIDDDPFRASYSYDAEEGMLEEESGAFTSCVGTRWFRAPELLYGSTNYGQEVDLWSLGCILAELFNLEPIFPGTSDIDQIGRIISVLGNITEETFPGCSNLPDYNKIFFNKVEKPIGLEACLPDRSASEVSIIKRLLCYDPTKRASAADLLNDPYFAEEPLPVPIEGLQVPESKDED
Method in brief: as §1

LOC_OS07G06570-cb004 = test system: LOC_OS07G06570-cb004
Method in brief: as §1

LOC_OS07G07230-cb001 = test system: LOC_OS07G07230-cb001
Method in brief: as §1

Sequence of LOC_OS06G16330-cb003 (as listed by the source): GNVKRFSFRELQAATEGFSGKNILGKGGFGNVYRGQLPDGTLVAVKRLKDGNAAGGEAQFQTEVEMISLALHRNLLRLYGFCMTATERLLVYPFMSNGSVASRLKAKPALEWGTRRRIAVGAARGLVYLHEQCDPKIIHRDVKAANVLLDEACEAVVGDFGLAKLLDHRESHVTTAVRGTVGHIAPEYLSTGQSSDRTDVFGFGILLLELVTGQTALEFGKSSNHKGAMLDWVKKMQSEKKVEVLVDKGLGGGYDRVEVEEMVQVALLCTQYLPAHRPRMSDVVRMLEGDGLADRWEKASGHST

| Structure (SMILES) | thermal shift delta Tm (LOC_OS04G57630-cb004) | thermal shift delta Tm (LOC_OS05G07850-cb002) | thermal shift delta Tm (LOC_OS05G16824-cb004) | thermal shift delta Tm (LOC_OS05G28520-cb001) | thermal shift delta Tm (LOC_OS05G30820-cb001) | thermal shift delta Tm (LOC_OS05G43570-cb004) | thermal shift delta Tm (LOC_OS06G16330-cb003) | thermal shift delta Tm (LOC_OS06G22820-cb001) | thermal shift delta Tm (LOC_OS07G06570-cb004) | thermal shift delta Tm (LOC_OS07G07230-cb001) |
| --- | --- | --- | --- | --- | --- | --- | --- | --- | --- | --- |
| COc1ccc(CCNCc2ccc(OCc3ccc(Cl)nc3)c(OC)c2)cc1OC | 0.32 °C | -0.86 °C | -5.08 °C | 0.09 °C | 0.33 °C | -0.15 °C | -0.05 °C | 0.26 °C | 0.85 °C | 0.59 °C |
| CCN(CC)CCCC(C)Nc1nc(C)cc(Nc2ccc3nc(C)cc(N)c3c2)n1 (stereo not given) | -0.27 °C | -0.09 °C | -1.91 °C | 0.14 °C | 0.63 °C | 0.55 °C | -0.04 °C | 0.19 °C | 1.53 °C | 0.49 °C |
| O=S(=O)(c1cccc2c(I)cccc12)N1CCCNCC1 | -0.05 °C | 0.78 °C | 1.61 °C | 0.14 °C | 0.08 °C | 0.32 °C | 0.09 °C | 0.37 °C | 1.9 °C | 0.16 °C |
| Nc1nc(N)c2nc(-c3cccc(O)c3)c(-c3cccc(O)c3)nc2n1 | 0.04 °C | 5.27 °C | -5.41 °C | 0.94 °C | 0.79 °C | 0.92 °C | 0.76 °C | 0.53 °C | 1.54 °C | 0.2 °C |
| CN1CCN(c2nc(C3=C(c4c[nH]c5ccccc45)C(=O)NC3=O)c3ccccc3n2)CC1 [Sotrastaurin] | -0.06 °C | 5.2 °C | 1.64 °C | 0.09 °C | 0.74 °C | 1.24 °C | 0.19 °C | 0.49 °C | 0.81 °C | -0.05 °C |
| Nc1ccc(C(=O)Nc2cccc(-c3nc(N4CCOCC4)c4oc5ncccc5c4n3)c2)cn1 | 1.19 °C | 1.25 °C | -3.13 °C | 0.31 °C | 0.83 °C | 0.15 °C | 0.32 °C | 0.39 °C | 0.88 °C | -0.01 °C |
| Cc1nc(Nc2n[nH]c3c2CN(C(=O)N[C@H](CN(C)C)c2ccccc2)C3(C)C)c2sccc2n1 | 0.4 °C | 1.45 °C | 5.08 °C | 2.24 °C | 0.45 °C | 1.95 °C | 0.72 °C | 2 °C | 1.67 °C | 0.02 °C |
| Oc1cc(CNC(=S)/C=C/c2cc(O)c(O)c(Br)c2)cc(O)c1O | 0.49 °C | -1.85 °C | -0.73 °C | 0.47 °C | 0.99 °C | 1.46 °C | 0.61 °C | 2.08 °C | 3.05 °C | 0.45 °C |
| CNC(=O)c1ccccc1Sc1ccc2c(/C=C/c3ccccn3)n[nH]c2c1 [Axitinib] | 0.24 °C | 5.45 °C | 0.17 °C | -0.35 °C | 0.45 °C | 0.48 °C | 2.75 °C | 0.73 °C | 1.05 °C | 0.76 °C |
| CNC(=O)c1ccc(Nc2ncc(C(F)(F)F)c(NCc3nccnc3N(C)S(C)(=O)=O)n2)cc1 | 2.75 °C | 10.8 °C | 9.21 °C | 6.38 °C | 4.15 °C | 0.69 °C | 5.49 °C | 0.27 °C | 0.66 °C | 0.51 °C |
| CCN1CCN(Cc2ccc(-c3cc4c(N[C@H](C)c5ccccc5)ncnc4[nH]3)cc2)CC1 | 0.95 °C | 5.78 °C | 3.87 °C | 1 °C | 0.48 °C | 0.5 °C | 4.68 °C | 0.76 °C | 1.03 °C | 0.13 °C |
| NC(=O)c1cnc2[nH]ccc2c1N[C@@H]1[C@@H]2CC3C[C@H]1C[C@@](O)(C3)C2 | 1.22 °C | 12.5 °C | 8.26 °C | 0.32 °C | 2.71 °C | 0.73 °C | 5.88 °C | 0.43 °C | 1.29 °C | 0.84 °C |
